# From PubChem BioAssay (NCATS)
# Records with an inconclusive call do not appear. Where a call stands in place of a potency, no number is given. Activity calls are given as the source filed them. Calls follow the shape of the dose curve; as a rule, active = well fitted curve in the direction sought with a large enough effect; inconclusive = small, poorly fitted or top-dose-only effect, or another doubt; inactive = no such curve, though single readings can be large; an effect the other way counts as inactive or inconclusive.
# Key:
# MKL-1 = test: qHTS assay to identify novel small-molecules to repurpose for Merkel cell carcinoma treatment (AID 1296009); settings: MCC and control cell lines, CellTiter-Glo viability, 72 h; series mostly up to 46 µM; also: nearly all actives have a fitted effect of over 60% in size; also: potency is read from the fitted curve at half-maximal effect
# Procedure, shortened: (§1)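 CellTiter-Glo luminescence after 72 hr compound exposure at 37 degree celsius gave cell viability. Libraries NPC and MIPE were run as 8- and 11-point dose responses; RLUs normalized to DMSO (negative) and no-cell (cytotoxicity) controls.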
# MKL-2 = test: as above; settings: MCC and control cell lines, CellTiter-Glo viability, 72 h; series mostly up to 46 µM
# Procedure, shortened: as §1
# NIH3T3 = test: as above; settings: MCC and control cell lines, CellTiter-Glo viability, 72 h; series mostly up to 44.8 µM
# Procedure, shortened: as §1
# UISO = test: as above; settings: MCC and control cell lines, CellTiter-Glo viability, 72 h; series mostly up to 46 µM
# Procedure, shortened: as §1
# WaGa = test: as above; settings: MCC and control cell lines, CellTiter-Glo viability, 72 h; series mostly up to 46 µM
# Procedure, shortened: as §1
# C33A = test: Primary qHTS to identify gynecologic anti-cancer compounds using libraries of approved drugs and bioactive compounds (AID 1345084); settings: Gynecologic cancer cell panel viability, ATPlite luminescence, 48 h; series mostly up to 57.5 µM; also: nearly all actives have a fitted effect of over 55% in size
# Procedure, shortened: (§2)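 Cell viability after 48 h drug treatment, ATPlite luminescence readout; five doses.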
# CAOV3 = test: as above; settings: Gynecologic cancer cell panel viability, ATPlite luminescence, 48 h; series mostly up to 57.5 µM
# Procedure, shortened: as §2
# CASKI = test: as above; settings: Gynecologic cancer cell panel viability, ATPlite luminescence, 48 h; series mostly up to 57.5 µM
# Procedure, shortened: as §2
# Es-2 = test: as above; settings: Gynecologic cancer cell panel viability, ATPlite luminescence, 48 h; series mostly up to 57.5 µM
# Procedure, shortened: as §2
# HeLa = test: as above; settings: Gynecologic cancer cell panel viability, ATPlite luminescence, 48 h; series mostly up to 57.5 µM
# Procedure, shortened: as §2
Structure (SMILES),Potency (MKL-1),Potency (MKL-2),outcome (NIH3T3),Potency (UISO),Potency (WaGa),Potency (C33A),Potency (CAOV3),Potency (CASKI),Potency (Es-2),Potency (HeLa)
COc1cc2nc(N3CCN(C(=O)C4COc5ccccc5O4)CC3)nc(N)c2cc1OC (stereo not given),inactive,inactive,inactive,inactive,inactive,inactive,inactive,inactive,inactive,inactive
CCC1(C)CC(=O)NC1=O (stereo not given),inactive,inactive,inactive,inactive,inactive,inactive,inactive,inactive,inactive,inactive
Clc1ccc2nsnc2c1NC1=NCCN1,inactive,inactive,inactive,inactive,inactive,inactive,–,inactive,inactive,inactive
CC(C)(Oc1ccc(C2CC2(Cl)Cl)cc1)C(=O)O (stereo not given),inactive,inactive,inactive,inactive,inactive,inactive,–,inactive,inactive,inactive
CCOC(=O)C(C)(C)Oc1ccc(Cl)cc1,inactive,inactive,inactive,inactive,inactive,inactive,inactive,inactive,inactive,inactive
Cn1ccc2cc3c(cc21)CCN3C(=O)Nc1cccnc1,inactive,inactive,inactive,inactive,inactive,inactive,inactive,inactive,inactive,inactive
Nc1nnc(-c2cccc(Cl)c2Cl)c(N)n1,inactive,inactive,inactive,inactive,inactive,inactive,–,inactive,inactive,inactive
CN1CCN(C2=Nc3cc(Cl)ccc3Nc3ccccc32)CC1,inactive,inactive,inactive,inactive,inactive,inactive,–,inactive,inactive,inactive
COc1ccc2[nH]cc(CCNC(C)=O)c2c1,inactive,inactive,inactive,inactive,inactive,inactive,–,inactive,inactive,inactive
CN(CCOc1ccc(NS(C)(=O)=O)cc1)CCc1ccc(NS(C)(=O)=O)cc1,inactive,inactive,inactive,inactive,inactive,inactive,inactive,inactive,inactive,inactive
Cc1cc(C(C)(C)C)cc(C)c1CC1=NCCN1,inactive,inactive,inactive,inactive,inactive,inactive,inactive,inactive,–,–
CN1CCC(=C2c3ccccc3C=Cc3ccccc32)CC1,inactive,16.8 µM (active),inactive,inactive,26.6 µM (active),inactive,–,inactive,inactive,inactive
CC1(C)O[C@H]2CC(=O)OC[C@]23[C@H]2CC[C@@]4(C)[C@H](c5ccoc5)OC(=O)[C@H]5O[C@]54[C@]2(C)C(=O)C[C@@H]13,inactive,inactive,inactive,inactive,inactive,inactive,inactive,inactive,inactive,inactive
CN(C)C(=O)C(CCN1CCC(O)(c2ccc(Cl)cc2)CC1)(c1ccccc1)c1ccccc1,inactive,18.7 µM (active),–,–,–,–,–,–,–,–
O=C(CCCN1CCC(O)(c2ccc(Cl)cc2)CC1)c1ccc(F)cc1,inactive,inactive,inactive,inactive,inactive,inactive,–,inactive,inactive,inactive
NC(=O)OCC(COC(N)=O)c1ccccc1,inactive,inactive,inactive,inactive,inactive,inactive,inactive,inactive,inactive,inactive
Cc1ccc(C(=O)Nc2ccc(S(=O)(=O)O)c3cc(S(=O)(=O)O)cc(S(=O)(=O)O)c23)cc1NC(=O)c1cccc(NC(=O)Nc2cccc(C(=O)Nc3cc(C(=O)Nc4ccc(S(=O)(=O)O)c5cc(S(=O)(=O)O)cc(S(=O)(=O)O)c45)ccc3C)c2)c1,inactive,inactive,inactive,inactive,inactive,inactive,inactive,inactive,inactive,inactive
NC12CC3CC(CC(C3)C1)C2,inactive,inactive,inactive,inactive,inactive,inactive,–,inactive,inactive,inactive
CCN1CCCC1CNC(=O)c1cc(S(=O)(=O)CC)c(N)cc1OC (stereo not given),inactive,inactive,inactive,inactive,inactive,inactive,–,inactive,inactive,inactive
CC1COc2c(N3CCN(C)CC3)c(F)cc3c(=O)c(C(=O)O)cn1c23 (stereo not given),inactive,inactive,inactive,inactive,inactive,inactive,–,inactive,inactive,inactive
CN1CCC(=C2c3ccccc3CC(=O)c3sccc32)CC1,inactive,9.44 µM (active),inactive,inactive,29.9 µM (active),inactive,inactive,inactive,inactive,inactive
